Data on 13 compounds can be found in PubChem BioAssay (NCI).

Molecules are shown by their SMILES. The panel holds about 83,000 compounds, 20% with a hit somewhere; the sample as a whole holds those more often.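 Testing used 96-well plates and a 48-hour single-concentration exposure. Example: -40 means 40% of the starting cells died.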 A number with no mark means an inactive call. Activity calls are given as the source filed them. How the source made its calls: active means growth percent below 10; inactive means the rest.

Test systems include SR leukemia; RPMI-8226 leukemia; OVCAR-8 ovarian; OVCAR-5 ovarian; OVCAR-4 ovarian; SK-OV-3 ovarian; IGROV1 ovarian; OVCAR-3 ovarian; HS 578T breast; NCI/ADR-RES ovarian.
Assay in all cases: NCI-60 one-dose screen, 48 h (100 = growth as untreated, 0 = no growth, -100 = all killed)
Holding throughout (details): 10 µM unless noted

Turning to `COCCn1cc(-c2csc(-c3cn(C)c4ccc(Br)cc34)n2)c2cccnc21`, the growth in the experiment with SR leukemia was 31.3%; in the experiment with RPMI-8226 leukemia, 60.7%; with OVCAR-8 ovarian it was 56.3%; in the experiment with OVCAR-5 ovarian, 68.3%; in the experiment with OVCAR-4 ovarian, 71%; in the experiment on SK-OV-3 ovarian, 71.9%. Moreover, the growth in the experiment on IGROV1 ovarian is 80.2%; in the experiment with OVCAR-3 ovarian, 80.3%; in the experiment on HS 578T breast, 63%; in the experiment on NCI/ADR-RES ovarian it was 60%.

Take `Cc1cc(C)c2c(c1)N(C)c1ncnc(-n3cnc4cc(C)ccc43)c1CC2C` (stereo not given): the growth is 4.51% (active) with SR leukemia; 9.87% (active) in the experiment on RPMI-8226 leukemia; 17.1% in the experiment on OVCAR-8 ovarian; 76.6% with OVCAR-5 ovarian; 61.5% in the experiment with OVCAR-4 ovarian; 3.2% (active) in the experiment on SK-OV-3 ovarian. For the same compound, the growth in the experiment on IGROV1 ovarian is 44.7%; in the experiment with OVCAR-3 ovarian it was 8.19% (active); in the experiment with HS 578T breast it was 25.1%; in the experiment on NCI/ADR-RES ovarian it was 14.6%.

Turning to `COC(=O)c1c(C)c2n(c1C)C(=O)C(c1ccccc1)=C2`, the growth with SR leukemia is 102%; in the experiment with RPMI-8226 leukemia it was 88.5%; in the experiment on OVCAR-8 ovarian, 79.2%; with OVCAR-5 ovarian, 68.9%; with OVCAR-4 ovarian, 71.2%; in the experiment on SK-OV-3 ovarian, 80.8%. The growth in the experiment with IGROV1 ovarian is -8.44% (active); in the experiment on OVCAR-3 ovarian it was 104%; in the experiment with HS 578T breast, 103%; in the experiment on NCI/ADR-RES ovarian it was 86.8%.

On to `CSc1nc2ncc([N+](=O)[O-])c(=O)n2[nH]1`, for which the growth with SR leukemia is 107%; with RPMI-8226 leukemia, 107%; in the experiment on OVCAR-8 ovarian it was 104%; in the experiment with OVCAR-5 ovarian, 106%; with OVCAR-4 ovarian it was 102%; in the experiment on SK-OV-3 ovarian it was 113%. Besides, the growth in the experiment with IGROV1 ovarian is 105%; in the experiment on OVCAR-3 ovarian it was 113%; with HS 578T breast, 103%; with NCI/ADR-RES ovarian, 101%.

In the case of `Nc1nc2ccc(-c3nc4ccc5[nH]ncc5c4c4c3CCCC4)cc2s1`, the growth in the experiment on SR leukemia was 95.9%; with RPMI-8226 leukemia, 115%; with OVCAR-8 ovarian, 100%; in the experiment on OVCAR-5 ovarian it was 105%; with OVCAR-4 ovarian, 107%; in the experiment on SK-OV-3 ovarian it was 94.4%. For the same compound, the growth in the experiment on IGROV1 ovarian was 102%; in the experiment with OVCAR-3 ovarian, 110%; in the experiment with HS 578T breast, 99.7%; with NCI/ADR-RES ovarian, 103%.

Take `COc1ccc(Cc2cnc(NC(=O)c3cc(C)oc3C)s2)cc1`: the growth in the experiment with SR leukemia is 14.1%; in the experiment with RPMI-8226 leukemia, 51.9%; with OVCAR-8 ovarian, 45.3%; in the experiment on OVCAR-5 ovarian it was 53.6%; with OVCAR-4 ovarian, 58.5%; in the experiment on SK-OV-3 ovarian, 49.1%. Also, the growth in the experiment with IGROV1 ovarian was 44.6%; in the experiment with OVCAR-3 ovarian, 15%; in the experiment on HS 578T breast it was 24.5%; in the experiment with NCI/ADR-RES ovarian, 20.6%.

On to `CCOC(=O)C(=O)C(C(=O)OCC)c1ccccc1` (stereo not given), for which the growth with SR leukemia is 94.7%; with RPMI-8226 leukemia, 94.3%; in the experiment on OVCAR-8 ovarian it was 120%; in the experiment with OVCAR-5 ovarian it was 106%; in the experiment on OVCAR-4 ovarian, 106%; in the experiment on SK-OV-3 ovarian it was 110%. Moreover, the growth with IGROV1 ovarian was 122%; in the experiment with OVCAR-3 ovarian, 120%; with HS 578T breast, 94.2%; in the experiment with NCI/ADR-RES ovarian, 109%.

Regarding `CC(C)=CC(=O)OCC(=O)O[C@@H]1C[C@]2(C(C)C)O[C@@]1(C)[C@@H]1CC[C@@H](C)[C@H]1[C@@H]2OC(=O)/C=C/c1ccccc1`, the growth in the experiment with SR leukemia is 69.2%; in the experiment with RPMI-8226 leukemia it was 56%; in the experiment with OVCAR-8 ovarian it was 35.9%; with OVCAR-5 ovarian, 103%; in the experiment with OVCAR-4 ovarian it was 96.5%; in the experiment with SK-OV-3 ovarian it was 91.7%. The growth in the experiment on IGROV1 ovarian is 108%; in the experiment on OVCAR-3 ovarian, 96.5%; in the experiment with HS 578T breast it was -0.351% (active); in the experiment on NCI/ADR-RES ovarian, 30.6%.

As to `CC(=O)/C(=C\c1c(-c2ccccc2)[nH]c2ccccc12)S(C)(=O)=O`, the growth in the experiment with SR leukemia is -25.2% (active); in the experiment with RPMI-8226 leukemia, -32.2% (active); in the experiment on OVCAR-8 ovarian it was 40.9%; in the experiment with OVCAR-5 ovarian it was 78.3%; with OVCAR-4 ovarian it was -29.6% (active); in the experiment with SK-OV-3 ovarian it was 35.9%. The growth is 54.1% in the experiment on IGROV1 ovarian, -54.6% (active) in the experiment on OVCAR-3 ovarian, 3.31% (active) in the experiment on HS 578T breast and -19.5% (active) with NCI/ADR-RES ovarian.

On to `O=C(N/N=C/c1ccc(Cl)cc1)c1[nH]c2ccc(Cl)cc2c1-c1ccccc1`, for which the growth in the experiment with SR leukemia was 52.2%; with RPMI-8226 leukemia it was -3.56% (active); with OVCAR-8 ovarian it was 28.8%; in the experiment with OVCAR-5 ovarian, 51.5%; in the experiment with OVCAR-4 ovarian, 41.4%; with SK-OV-3 ovarian, -1.75% (active). For the same compound, the growth in the experiment on IGROV1 ovarian was 17.3%; in the experiment with OVCAR-3 ovarian, -13.4% (active); in the experiment with HS 578T breast, 82%; with NCI/ADR-RES ovarian, 1.79% (active).

Regarding `c1ccc([P+](c2ccccc2)(c2ccccc2)c2ccc3c4ccc([P+](c5ccccc5)(c5ccccc5)c5ccccc5)c5cccc(c6cccc2c63)c54)cc1`, the growth is 14.7% with SR leukemia; -8.35% (active) with RPMI-8226 leukemia; 14.2% in the experiment on OVCAR-8 ovarian; 24.3% in the experiment with OVCAR-5 ovarian; 23.6% in the experiment on OVCAR-4 ovarian; -7.17% (active) in the experiment on SK-OV-3 ovarian. For the same compound, the growth was 6.28% (active) with IGROV1 ovarian, 19.3% in the experiment with OVCAR-3 ovarian, 15.8% with HS 578T breast and 72% with NCI/ADR-RES ovarian.

On to `Nc1ncnc2c1N=C(c1ccc(Br)cc1)CC(c1cccc(Nc3ccnc4cc(C(F)(F)F)ccc34)c1)N2` (stereo not given), for which the growth in the experiment with SR leukemia is 22.1%; in the experiment with RPMI-8226 leukemia, 12.7%; in the experiment on OVCAR-8 ovarian it was 69.9%; in the experiment on OVCAR-5 ovarian, 88.7%; in the experiment with OVCAR-4 ovarian, 76.8%; in the experiment with SK-OV-3 ovarian, 45.7%. Also, the growth in the experiment on IGROV1 ovarian was 65.7%; in the experiment on OVCAR-3 ovarian, 83.9%; in the experiment with HS 578T breast, 65%; in the experiment on NCI/ADR-RES ovarian it was 66.9%.

For the compound `O=C1c2c(c3c4ccccc4[nH]c3c3ccc4ccccc4c23)C(=O)N1CCN1CCNCC1`, the growth with SR leukemia is -13.3% (active); with RPMI-8226 leukemia, -35% (active); with OVCAR-8 ovarian, 34.5%; in the experiment on OVCAR-5 ovarian, 99.5%; with OVCAR-4 ovarian, 12.9%; in the experiment with SK-OV-3 ovarian, 107%. The growth in the experiment with IGROV1 ovarian is 58.1%; in the experiment on OVCAR-3 ovarian it was -47.5% (active); in the experiment with HS 578T breast it was 94.7%; with NCI/ADR-RES ovarian, 25.9%.
